An excerpt weighted towards active compounds, which were near 4.7% of everything screened.
PABP polyA inh – PABP-poly(A) binding inhibition. actives 1% (n = 290,000). P11940. AID 2014. inhibition, % at 35 µM. PABP-poly(A) RNA binding, fluorescence polarization;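 also: calls also rest on retests at 20 µM and on dose response follow-up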
ALR inh – inhibitors of human sulfhydryl oxidase ALR; inhibition, % (concentration not given with the values); P55789; actives 3.8% (n = 290,000); purified ALR, DTT oxidation, H2O2 HRP-luminol luminescence;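 active = mean replicate inhibition above about 79%, with every replicate also reaching it, limit read from the data; inconclusive = only one of the two criteria met; inactive = mean below limit and not every replicate reaching it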
eIF4H FP inh – inhibitors of RNA binding by human eIF4H; eIF4H fluorescence polarization binding assay; inhibition, % at 35 µM; actives 0.94% (n = 290,000);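 also: calls also rest on retests at 20 µM and on dose response follow-up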
Efflux pump inh – inhibitors of Candida antifungal efflux pumps expressed in yeast. S. cerevisiae Candida pump triplex, Nile Red efflux. inhibition, % at 10 µM. AID 485275. actives 0.44% (n = 330,000);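 active = plate passing quality check with inhibition over a set limit, or well fluorescence over plate mean plus 4 SD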;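 also: Nile Red retained in pooled yeast measured as flow cytometry median fluorescence; 0% = buffer negative control and 100% = Enniatin B positive control; higher means more Nile Red kept so more efflux inhibition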
UBC9 SUMO inh – inhibitors of human SUMOylation (UBC9); P63279; HTRF SUMOylation assay, SAE1/SAE2 + UBC9, in vitro; inhibition, % at 35 µM; actives 0.36% (n = 290,000); in the data active = inhibition above about 50%, passing the limit was not always enough; inconclusive = no clear call, values can overlap the other calls
Target sequence (P63279 whole entry, looked up): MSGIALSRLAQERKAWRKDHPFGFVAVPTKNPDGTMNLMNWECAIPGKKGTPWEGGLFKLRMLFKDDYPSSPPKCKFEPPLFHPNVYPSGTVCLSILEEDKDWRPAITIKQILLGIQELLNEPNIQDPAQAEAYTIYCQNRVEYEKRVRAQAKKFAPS
PABP1 MLLE inh – inhibitors of microRNA-mediated deadenylation, human PABP1 MLLE binding. actives 0.36% (n = 360,000). P11940. GST-MLLE / FITC-PAM2 fluorescence polarization. inhibition, % at 20 µM; in the data active = inhibition above about 35%, passing the limit was not always enough;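 also: plate controls were DMSO wells with GST-MLLE for no effect and wells lacking GST-MLLE protein for full effect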
* = called active by the depositor; ? = inconclusive; nt = no result given. Unless noted, no rule for the calls is given here.

SMILES	PABP polyA inh	ALR inh	eIF4H FP inh	Efflux pump inh	UBC9 SUMO inh	PABP1 MLLE inh
Cc1cc(-c2ccccc2)nc(N/N=C/c2ccc(O)cc2O)n1	7	66	18	0	-19	6
CC1(OC(=O)CCc2ccccc2)C(=O)C=C2C=C3CCCN3C=C2C1=O (configuration not stated)	55*	nt	83*	0	27	3
NS(=O)(=O)c1ccc(NC(=O)C2(c3ccccc3)CCCC2)cc1	94*	-6	?	0	-12	-15
CCCCCOc1ccc(C2C(C(=O)c3ccc(C)o3)=C(O)C(=O)N2c2cc(C)on2)cc1 (configuration not stated)	-6	98*	10	0	-9	-8
CCOc1ccccc1CN1CCNC(=O)C1CC(=O)NCCc1ccccn1 (configuration not stated)	10	-6	14	0	10	6
O=c1cc[nH]c2c1ccc1c(=O)cc[nH]c12	33	nt	86*	0	11	4
CCN(CC)c1ccc(NC(=O)CSc2nc3ccccc3c(=O)[nH]2)cc1	-1	?	-1	0	29	-5
COc1cccc(-c2cccc(NC(=O)C3CCN(CCCn4cccn4)CC3)c2)c1	nt	nt	nt	nt	nt	-10
CC(=O)NNC(=O)CSc1nnc(-c2ccccc2)c(-c2ccccc2)n1	28	83*	46	1	9	-8
CCOc1ccc(NC(=O)CSc2nc(=O)n(Cc3cccnc3)c3c2CCC3)cc1	nt	99*	nt	0	nt	-11
NS(=O)(=O)c1ccc(N2N=C(c3ccccc3)CC2c2ccccc2Cl)cc1 (configuration not stated)	nt	nt	nt	1	nt	-6
O=C(O)CN1C(=O)/C(=C\c2ccccc2OCc2ccccc2)SC1=S	nt	nt	nt	nt	nt	26
CCCCCC(=O)Nc1ccccc1N1CCOCC1	11	99*	-2	0	18	-18
COc1ccccc1CNS(=O)(=O)c1ccc2c(c1)N(C(C)=O)CCO2	8	0	-3	0	14	-1
C[C@H](CO)N1C[C@H](C)[C@@H](CN(C)S(=O)(=O)c2cn(C)cn2)Oc2cc(Br)ccc2S1(=O)=O	nt	nt	nt	nt	nt	-4
CCCOC(=O)N[C@@H]1C(=O)N2C(C(=O)OCCC)=C(C)CS[C@H]12	-3	21	-4	0	-3	5
COc1cc(NC(=O)NCCN2CCN(c3ccccc3)CC2)cc(OC)c1OC	-15	98*	2	0	15	4
O=C1c2c(O)cc(O)cc2O[C@H](c2ccc(O)c(O)c2)[C@H]1O	nt	99*	nt	0	nt	-15
O=C(CN1CCCc2ccccc21)NC(=O)NC1CCCCC1	-5	-4	37	0	-2	-15
Cc1oc(-c2ccccc2F)nc1CSCC(=O)NC1CCCC1	-6	-33	-11	0	13	-1
C[C@H](O)[C@@H]1C(=O)N2CCc3c([nH]c4ccccc34)[C@@H]2C[C@@H]1N(C)S(=O)(=O)c1ccccc1	nt	nt	nt	nt	nt	-15
O=C(c1ccc2c(c1)N(Cc1ccccc1)CCS2)N1CCCCC1	-10	99*	-6	0	18	14
CCOc1cc(/C=C2/SC(=S)N(CC(=O)O)C2=O)ccc1OC(=O)c1cccs1	9	nt	-1	0	2	20
Cc1ccc(C)c(-c2cc(C(=O)NC3CC3)c3ccccc3n2)c1	4	94*	-11	0	9	-14
CCN1CCN(C(=O)CS(=O)Cc2nc(-c3cccc(C)c3)oc2C)CC1 (configuration not stated)	7	99*	4	0	9	3
SMILES	PABP polyA inh	ALR inh	eIF4H FP inh	Efflux pump inh	UBC9 SUMO inh	PABP1 MLLE inh
O=C(CCl)NC(=O)NC12CC3CC(CC(C3)C1)C2	-5	86*	-2	0	-1	1
O=C(C#Cc1ccccc1)Nc1ccc(F)cc1	6	97*	-14	0	-1	22
Cc1cc(Nc2ccccc2Cl)c2ccccc2n1	nt	nt	nt	0	nt	1
CCOC(=O)CSc1nc2c(c(=O)[nH]c(=O)n2C)n1C/C=C(/C)Cl	-7	-7	2	0	27	37*
CCOC(=O)CC1(C)NC(C(=O)O)C(C)(C)S1 (configuration not stated)	nt	nt	nt	nt	nt	13
NC(=O)CC(NC(=O)Cc1ccc(Br)cc1)c1ccc(N2CCC(N3CCCC3)CC2)c([N+](=O)[O-])c1 (configuration not stated)	-2	-2	-5	0	13	23
Cc1ccc(C(c2c(O)nc3n(c2=O)CCS3)c2c(O)nc3n(c2=O)CCS3)cc1	-9	97*	0	0	2	13
O=C(NC(=S)N1CCCc2ccccc21)c1ccc(Br)cc1	-2	8	28	0	21	47*
CN(C)c1ccc(-c2nc3ccccc3n2C)cc1	-6	91*	-7	0	14	0
Oc1ccc(/C=N/NC(=S)NCc2ccco2)cc1	-7	99*	-14	0	22	0
Cc1ccc(NC2CCCN(C(=O)c3cc4ncccn4n3)C2)cc1C (configuration not stated)	0	83*	-3	1	-15	11
CCCNC(=O)CC(NS(=O)(=O)c1ccc(OC)cc1)c1ccco1 (configuration not stated)	15	0	6	0	0	3
Cn1ccc2c(-c3cccc(C=O)c3)cc3c(c21)C1CCC3O1 (configuration not stated)	nt	nt	nt	nt	nt	6
CNC(=S)N1CCN(c2cccc(OC)c2)CC1	0	99*	-3	0	18	-111
Cc1ccccc1-c1noc(CCC(=O)NC2CCCCC2)n1	1	nt	10	0	19	-18
Cc1ccccc1CSCC(=O)N/N=C/c1cccs1	0	98*	1	0	-14	6
C=CCn1c(NCCO)nc2sc3c(c2c1=O)CCC3	12	86*	1	0	-2	3
O=C(O)Cc1ccc(N=Nc2c(O)c(C(=O)O)cc3ccccc23)cc1	45*	-28	77*	0	28	3
CC1CCc2nc(/C(C#N)=C/c3ccncc3)sc2C1 (configuration not stated)	12	98*	29	0	32	1
CN1C2C=C3C(C#N)=C(N)C(C#N)(C#N)[C@@H](c4ccsc4)[C@@H]3C1CC2 (some centres not stated)	63*	-22	66*	0	16	nt
CCOc1ccc(NC(=O)Nc2ccc3c(c2)nnn3C)cc1	-18	99*	-10	0	-12	-15
Cc1ccc(OCC(=O)NNC(=O)C(=O)NC(C)(C)C)cc1	0	-7	11	0	-12	-7
COc1ccc(CC(=O)Nc2ccc(F)c(F)c2F)cc1S(=O)(=O)N1CCOCC1	nt	nt	nt	0	nt	1
O=C(NC(=S)Nc1cc([N+](=O)[O-])ccc1Cl)c1ccccc1	2	-7	-4	0	24	15
Cc1ncc(C[n+]2csc(CCOC(=O)CC3C4CC5CC(C4)CC3C5)c2C)c(N)n1 (configuration not stated)	51*	nt	28	0	-19	15
CC1=Nc2nc(N3CCCCC3)c(C#N)c3c4c(nc(c23)N1)N(c1ccc(C(C)C)cc1)C(=O)C4	-1	-12	?	0	60*	-50
